# Source: PubChem BioAssay (National Center for Advancing Translational Sciences (NCATS))
# Most compounds without a hit are left out; they make up all but 10% or so of the library.
# HP1b binding inh: inhibitors of HP1-beta chromodomain binding to methylated histone tails; AID 540317; 390,000 compounds, 0.56% hits; Potency, µM (top dose mostly 114 µM), inactives show top-dose activity change, negative = inhibition, hits mostly inhibitors; AlphaScreen HP1-beta / biotin-H3K9me3 peptide binding; further: nearly all actives have a fitted effect of over 70% in size
# Target sequence (P83916 whole entry, looked up): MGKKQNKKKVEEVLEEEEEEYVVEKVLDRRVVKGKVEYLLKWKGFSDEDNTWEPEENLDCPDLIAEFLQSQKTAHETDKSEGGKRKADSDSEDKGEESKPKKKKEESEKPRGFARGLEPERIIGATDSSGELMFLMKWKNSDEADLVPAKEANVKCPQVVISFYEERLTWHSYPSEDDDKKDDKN
#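 Compound inhibition of the preformed complex between 50 nM HP1-beta and 50 nM biotinylated H3K9me3 peptide was read by AlphaScreen. Buffer was PBS pH 7.4 with 0.01% Tween-20. Incubations ran 30 min at room temperature, with 10 ug/mL donor/acceptor beads.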
# BAZ2B block: blocks human BAZ2B; AlphaScreen BAZ2B-H3K14Ac peptide displacement; Q9UIF8; Potency, µM (titrated, usually from 114 µM), without a hit: at the highest dose activity change, negative = inhibition, hits mostly inhibitors; 360,000 compounds, 4.4% hits; further: on the % scale 0 is the no-effect control and ±100 the full control effect; nearly all actives have a fitted effect of over 60% in size
#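 Inhibition is scored as reduced AlphaScreen emission. The BAZ2B/b-H3(5-23)K14Ac complex (50 nM each) in PBS pH 7.4, 0.01% Tween-20 meets compound (up to 110 uM) for 30 min at RT before bead addition.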
# G9a inh: blocks human histone lysine methyltransferase G9a; 350,000 compounds, 8.8% hits; G9a H3K9 monomethylation, AlphaScreen, 2 h; Q96KQ7; Potency, µM (doses to about 102 µM), for the others: at the top dose activity, negative = inhibition, most hits filed as inhibitors; further: on the % scale 0 is the no-effect control and ±100 the full control effect; nearly all actives have a fitted effect of over 75% in size
# Target sequence (Q96KQ7 913-1193 limits assumed): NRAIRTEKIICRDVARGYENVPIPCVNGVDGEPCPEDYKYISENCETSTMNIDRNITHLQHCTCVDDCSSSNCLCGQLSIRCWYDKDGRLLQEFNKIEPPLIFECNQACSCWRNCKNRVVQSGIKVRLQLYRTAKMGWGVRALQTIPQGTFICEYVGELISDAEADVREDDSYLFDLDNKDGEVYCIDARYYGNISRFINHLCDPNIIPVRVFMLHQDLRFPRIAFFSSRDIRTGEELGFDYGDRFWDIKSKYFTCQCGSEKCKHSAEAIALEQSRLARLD
#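 Using a bead-based AlphaScreen, monomethylated H3K9 product from 2 h room-temperature reactions (G9a 20 nM, peptide 500 nM, SAM 20 uM) was detected with 0.5 ug/mL rabbit anti-H3K9me1 antibody.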
# GLS inh: inhibitors of human glutaminase (GLS); 410,000 compounds, 0.21% hits; AID 624170; Potency, µM (highest dose often 45.5 µM), for inactives: at the top dose activity change, negative = inhibition, usual class: inhibitors; O94925; GLS enzymatic activity, qHTS titration; further: on the % scale 0 is the no-effect control and ±100 the full control effect
#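 Compounds were pin-transferred onto hKGA, after which L-glutamine (1 mM solution) and a detection mix of glutamate oxidase, HRP and Amplex Red were added. Initial and 30 min RT fluorescence reads were collected.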
# JMJD2A Tudor: JMJD2A Tudor domain (human) inhibition. 390,000 compounds, 4.4% hits. O75164. AlphaScreen JMJD2A-Tudor / H3K4me3 peptide binding. Potency, µM (highest dose often 114 µM), for the others: at the highest dose activity change, negative = inhibition, actives largely listed as inhibitors; further: on the % scale 0 is the no-effect control and ±100 the full control effect; nearly all actives have a fitted effect of over 50% in size
# * hit, by the source's call; ? = inconclusive; nt = not tested or not shown; [ ] = another dose, or the depositor's remark. The call rests on the fitted dose curve; in most records, active means well fitted curve in the direction sought with a large enough effect; inconclusive means small, poorly fitted or top-dose-only effect, or another doubt; inactive means no such curve, though single readings can be large; an effect the other way counts as inactive or inconclusive. Potency means the concentration at half of the fitted maximal effect.
SMILES,HP1b binding inh,BAZ2B block,G9a inh,GLS inh,JMJD2A Tudor
Cc1nnc(SCC(=O)N/N=C/c2cn(-c3ccccc3)nc2-c2ccccc2)n1-c1ccccc1,-8%,-37%[57.1 µM],30%[0.501 µM],-15%,-18%[11.4 µM]
Cc1ccc(C)c2[nH]c(=O)c(CN(CCN3CCCC3)C(=O)Nc3cccc(Cl)c3)cc12,13%,-31%,28µM*,-11%,-28%
COC(=O)n1c(=O)oc2ccccc21,26%,-6%,-18%[59 µM],2%,-12%
CC1CCCN(C(=O)C2COc3ccccc3O2)C1 (stereo not given),25%,2%,nt,10%,-4%
O=C(CCC1N=C2c3ccccc3N=C(SCC(=O)NCc3ccco3)N2C1=O)NCc1ccco1 (stereo not given),34%,50µM*,-7%[59 µM],128%,?
C=CCc1cccc(/C=N/NC(=O)CCCNc2ccc(C)cc2)c1O,?,32µM*,-12%[59 µM],12%,?
Cc1cc(C(=O)CSc2nnc(N)s2)c(C)n1C1CC1,22%,-11%,50µM*,-1%,-19%
Oc1ccc(N2CCN(C(c3ccc(Cl)cc3)c3nnnn3Cc3ccc(F)cc3)CC2)cc1 (stereo not given),?,nt,nt,nt,40µM*
CCc1ccc2oc(C(=O)N(Cc3ccc(N(C)C)cc3)Cc3ccco3)c(C)c2c1,?,8.9µM*,10µM*,-8%,18µM*
CCOc1ccc(S(=O)(=O)N2CCOCC2)cc1NC(=O)CN1C(=O)NC(CC)(c2ccccc2)C1=O (stereo not given),37%,-16%,2%,0%,-12%
COc1ccc(CC(=O)Nc2ccc3nc(SC)sc3c2)cc1OC,26%,?,?,-12%,-17%
O=S(=O)(Cc1ccccc1)NCc1cccnc1,19%,-2%,?,2%,-5%
O=C(Nc1ccc(Cl)cc1Cl)N1CCN(c2ncccn2)CC1,38%,1%,14%,2%,10%
O=C(O)c1ncc(-c2ccccc2)cn1,?,nt,8.9µM*,6%,10µM*
Cc1ccc(C(=O)Nc2scc(-c3ccccc3)c2C(=O)O)o1,1%,-21%,?,30%,-20%
O=C(CN1CCN(Cc2ccccc2)CC1)c1c[nH]c2ccccc12,55%,-5%,40µM*,-8%,2%[11.4 µM]
CC1C(=O)N2CCCc3cc(NC(=O)C4CC4)cc1c32 (stereo not given),-3%,13%,-12%,0%,-4%
C[n+]1c(-c2ccccc2)cc2c(=Cc3ccc([N+](=O)[O-])cc3)c3ccccc3n21,?,nt,nt,10µM*,45µM*
CCOCCCN1CN(Cc2ccccc2)CNC1=S,20%,5%,7%[59 µM],8%,-10%
CN(C)S(=O)(=O)c1ccc(C(=O)NCCOc2ccc(F)cc2)cc1,37%,-11%,6%[59 µM],0%,7%
Cc1ccc([N+](=O)[O-])cc1N=Nc1c(C)[nH]n(C(N)=S)c1=O,43%,-2%,-20%,4%,-5%
Clc1cccc(CSc2ccc(-c3ccco3)nn2)c1,9%,9%,16µM*,-19%,72%
C#CCOCCOCCOCCNc1nc(N2CCN(C(=O)[C@H](CCC(=O)O)n3cc(C(N)Cc4ccc(O)cc4)nn3)CC2)nc(N2CCN(C(=O)[C@H](Cc3cc4ccccc4[nH]3)n3cc(C(N)[C@H](C)CC)nn3)CC2)n1 (stereo not given in full),15%,50µM*,4%[12.7 µM],12%,45µM*
CN(Cc1ccccc1)C1=CC(=[N+]2CCCCC2)CC(C)(C)C1,17%,?,32µM*,-11%,-11%
COc1ccc(OCC(O)CN2CCN(Cc3ccc4c(c3)OCO4)CC2)cc1 (stereo not given),27%,-12%,20µM*,0%,-13%
SMILES,HP1b binding inh,BAZ2B block,G9a inh,GLS inh,JMJD2A Tudor
COc1ccc(C(C)C)cc1S(=O)(=O)NCCCn1ccnc1,34%,-26%,20%,6%,-12%
COC(=O)c1ccccc1NC(=O)c1ccc(Cn2cc(Cl)cn2)o1,45%,-36%,13%,-2%,0%
Nc1ccccc1C(=O)C[C@H](N)C(=O)O,2%,nt,2%[59 µM],-2%,18µM*
Cc1cccc(-c2nsc(SCC(=O)N3CCCC3)n2)c1,3%,-5%,40µM*,-1%,2%
O=C(CSc1n[nH]c(-c2ccco2)n1)N1c2ccccc2Sc2ccccc21,-10%,56µM*,50µM*,-11%,-26%
CCCn1cc(S(=O)(=O)c2ccc(Cl)cc2)c(=O)c2cc(OC)ccc21,20%,?,2%,?,22µM*
O=C(NCC(c1ccco1)N1CCOCC1)c1ccc([N+](=O)[O-])cc1 (stereo not given),74%,nt,?,-4%,-1%[11.4 µM]
Cc1cc(C(=O)CSc2nc(N)cc(N)n2)c(C)n1C1CC1,-21%,-25%,?,-7%,?
O=C(Nc1nc2ccccc2[nH]1)C1CC(=O)N(c2ccc3c(c2)OCCO3)C1 (stereo not given),13%,?,-13%,-10%,?
N/C(COc1ccccc1)=N\NS(=O)(=O)c1ccccc1,27%,-2%,-6%[59 µM],7%,-15%
Clc1ccc2c(NNc3ccccc3Cl)ccnc2c1,-18%,2µM*,3.2µM*,1%,?
COC(=O)C1(C(C[N+](=O)[O-])c2ccco2)C(=O)NCC1c1ccccc1 (stereo not given),18%,-13%,11%,0%,7%
Cc1ccc(CNC(=O)CCS(=O)(=O)c2cccc3nsnc23)cc1,20%,12%,8%[12.7 µM],14%,-12%
Cc1cc(C(=O)NNc2cc(Cl)ccc2Cl)no1,0%,-1%,-22%,-14%,-25%
CCOc1cc(/C=C2/C(=N)N3N=C(CC)SC3=NC2=O)ccc1OC(=O)c1ccco1,-3%,-17%,nt,-19%,-33%
Cc1ccc(C(C)C)c(OCCNS(C)(=O)=O)c1,24%,2%,15%[59 µM],8%,-8%
Cc1ccc(Nc2nc(-c3c(C)nc4ccccn34)cs2)cc1,5%,-38%,?,20%,?
COc1ccc(-c2sc3ccccc3c2-c2ccc(OCCN(C)C)cc2)cc1,?,nt,nt,-2%,35µM*
C[C@H]1CN([C@@H](C)CO)C(=O)Cc2cc(NC(=O)CCN3CCOCC3)ccc2O[C@@H]1CN(C)Cc1ccc(Oc2ccccc2)cc1,-18%,nt,nt,14%,45µM*
Cc1ccc2c(c1)C1(OCCCO1)C(=O)N2,38%,9%,-10%,-3%,-10%
CC(=O)N1CCN(C(=O)c2ccc(-c3ccccc3Cl)o2)CC1,21%,9%,3%[12.7 µM],8%,-10%
CC(=O)c1cccc(NCC(=O)c2ccc(C)c([N+](=O)[O-])c2)c1,74%,-21%,35µM*,1%,-28%
COc1ccc(NC(=O)Cc2ccc(C)cc2)cc1S(=O)(=O)N1CCCCC1,31%,10%,-5%[12.7 µM],-4%,-13%
COc1ccc(NC(=S)NCc2ccc(S(N)(=O)=O)cc2)c(OC)c1,-11%,5%,7.1µM*,33%,-4%
COc1ccc(C2C=C(c3ccc(Cl)cc3)Nc3nc(NC(C)=O)nn32)cc1 (stereo not given),nt,32µM*,?,nt,nt
COc1cc(/C=N/NC(=O)c2cccnc2)ccc1OCC(=O)Nc1ccccc1Cl,43%,-1%,22%,1%,-2%
